# Measured values published in PubChem BioAssay (Tox21).
# Values joined by “and” are separate entries in the source; they are usually repeats but may differ in a detail not shown here. Equal entries are not always repeated. Unmarked numbers belong to inactive results. Inconclusive results are not listed. A call without a number means that no potency is given here. Active and inactive are the calls of the source. Unless noted, calls follow the shape of the dose curve; as a rule, active = well fitted curve in the direction sought with a large enough effect in the repeat runs; inconclusive = weak or mixed curves; inactive = no such curve, though single readings can be large; an effect the other way counts as inactive or inconclusive.
# Key:
# [1] = qHTS assay to identify small molecule antagonists of the glucocorticoid receptor (GR) signaling pathway - cell viability counter screen (AID 720693); also: nearly all actives have a fitted effect of over 55% in size
# [2] = qHTS assay for identifying genotoxic compounds that show differential cytotoxicity against isogenic chicken DT40 cell lines with known DNA damage response pathways - wild type cell line (AID 743012); also: nearly all actives have a fitted effect of over 60% in size
# Summary of the method: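 Cytotoxicity in repair-proficient parental chicken DT40 cells serves as the comparator for Rad54/Ku70- and Rev3-deficient lines. Cells were exposed to compounds for 40 h at 37 C/5% CO2, and ATP-based luminescence (CellTiter-Glo) measured viability.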
# [3] = qHTS assay for identifying genotoxic compounds that show differential cytotoxicity against isogenic chicken DT40 cell lines with known DNA damage response pathways - Rev3 mutant cell line (AID 743014); also: nearly all actives have a fitted effect of over 55% in size
# [4] = qHTS assay for identifying genotoxic compounds that show differential cytotoxicity against isogenic chicken DT40 cell lines with known DNA damage response pathways - Rad54/Ku70 mutant cell line (AID 743015); also: nearly all actives have a fitted effect of over 60% in size
# [5] = qHTS assay to identify small molecule antagonists of the androgen receptor (AR) signaling pathway - cell viability counter screen (AID 743033; also: nearly all actives have a fitted effect of over 45% in size)
# [6] = qHTS assay to identify small molecule antagonists of the androgen receptor (AR) signaling pathway using the MDA cell line - cell viability counter screen (AID 743041; also: nearly all actives have a fitted effect of over 45% in size)
# Summary of the method: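 Cytotoxicity counter screen: MDA-kb2 AR-luc cells, compound + R1881, 16 h, 37C, 0% CO2; CellTiter-Fluor added at 15.5 h, fluorescence read after 30 min.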
# [7] = qHTS assay to identify small molecule antagonists of the thyroid receptor (TR) signaling pathway - cell viability counter screen (AID 743064); also: nearly all actives have a fitted effect of over 50% in size
# Summary of the method: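 GH3.TRE-Luc rat pituitary cells carrying a TRE-luciferase reporter were treated with compound plus 1 nM T3 (final) for 23.5 h at 37 °C. Viability was then read in the same wells by CellTiter-Fluor fluorescence after a further 30 min.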
# [8] = qHTS assay to identify small molecule antagonists of the thyroid receptor (TR) signaling pathway (AID 743065); also: series mostly up to about 70 µM; nearly all actives have a fitted effect of over 55% in size
# Summary of the method: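 GH3.TRE-Luc rat pituitary cells (two TREs driving luciferase) were dosed with compound, then stimulated with 1 nM T3 (final) for 23.5 h at 37 C. ONE-Glo luminescence was the read-out, with CellTiter-Fluor fluorescence as the cytotoxicity counter-screen.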
# [9] = test system: thyroid hormone receptor (rat, GH3 cells); experiment: qHTS assay to identify small molecule agonists of the thyroid receptor (TR) signaling pathway (AID 743066; calls by dose curve)
# [10] = molecular target: Estrogen receptor (Homo sapiens) (UniProt P03372); experiment: qHTS assay to identify small molecule antagonists of the estrogen receptor alpha (ER-alpha) signaling pathway (AID 743069; active = well fitted curve in the direction sought with a large enough effect in the signal ratio in the repeat runs, not every such curve was filed as active; the % refers to the signal ratio)
# Sequence of Estrogen receptor (Homo sapiens) (P03372 whole entry, looked up): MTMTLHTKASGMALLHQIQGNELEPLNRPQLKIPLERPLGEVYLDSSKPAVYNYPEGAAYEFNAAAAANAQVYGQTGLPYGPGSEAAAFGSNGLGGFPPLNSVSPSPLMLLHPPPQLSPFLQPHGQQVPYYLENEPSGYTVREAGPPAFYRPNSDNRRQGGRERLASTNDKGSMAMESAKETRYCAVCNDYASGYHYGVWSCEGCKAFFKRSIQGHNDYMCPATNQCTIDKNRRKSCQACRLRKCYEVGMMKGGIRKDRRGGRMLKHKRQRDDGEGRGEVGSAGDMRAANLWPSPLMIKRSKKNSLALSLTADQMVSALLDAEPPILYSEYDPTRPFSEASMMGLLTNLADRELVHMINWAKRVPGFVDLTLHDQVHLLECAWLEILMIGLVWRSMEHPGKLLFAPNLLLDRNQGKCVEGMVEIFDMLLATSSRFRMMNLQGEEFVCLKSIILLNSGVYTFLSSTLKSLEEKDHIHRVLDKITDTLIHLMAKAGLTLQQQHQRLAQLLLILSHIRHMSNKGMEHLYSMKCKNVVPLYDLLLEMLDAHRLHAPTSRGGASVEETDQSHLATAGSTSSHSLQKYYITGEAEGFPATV
# Summary of the method: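 Beta-lactamase FRET fluorescence is read after 2 hr at room temperature with LiveBLAzer B/G substrate. Before that, ER-alpha-bla HEK293 cells sit 4 hr after plating, then receive compound plus 17beta-estradiol and incubate 18 hr at 37C.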
# [11] = qHTS assay to identify small molecule antagonists of the estrogen receptor alpha (ER-alpha) signaling pathway - cell viability counter screen (AID 743074; calls by dose curve;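 also: HEK293 cells carrying ER-alpha-UAS-bla reporter stimulated with 17beta-estradiol; nearly all actives have a fitted effect of over 45% in size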)
# [12] = molecular target: Estrogen receptor (Homo sapiens) (UniProt P03372); experiment: qHTS assay to identify small molecule agonists of the estrogen receptor alpha (ER-alpha) signaling pathway (AID 743075; calls by dose curve)
# [13] = molecular target: Estrogen receptor (Homo sapiens) (UniProt P03372); experiment: qHTS assay to identify small molecule agonists of the estrogen receptor alpha (ER-alpha) signaling pathway using the BG1 cell line (AID 743079); also: nearly all actives have a fitted effect of over 20% in size; also: potency is read from the fitted curve at half-maximal effect
# [14] = qHTS assay to identify small molecule antagonists of the estrogen receptor alpha (ER-alpha) signaling pathway using the BG1 cell line - cell viability counter screen (AID 743081);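 also: compound given together with 17beta-estradiol as the ER stimulus; series mostly up to about 70 µM; nearly all actives have a fitted effect of over 45% in size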
# Aromatase (Homo sapiens) = Aromatase (Homo sapiens) (UniProt P11511); experiment: qHTS assay to identify aromatase inhibitors (AID 743083); also: series mostly up to about 70 µM; nearly all actives have a fitted effect of over 55% in size
# Sequence of Aromatase (Homo sapiens) (P11511 whole entry, looked up): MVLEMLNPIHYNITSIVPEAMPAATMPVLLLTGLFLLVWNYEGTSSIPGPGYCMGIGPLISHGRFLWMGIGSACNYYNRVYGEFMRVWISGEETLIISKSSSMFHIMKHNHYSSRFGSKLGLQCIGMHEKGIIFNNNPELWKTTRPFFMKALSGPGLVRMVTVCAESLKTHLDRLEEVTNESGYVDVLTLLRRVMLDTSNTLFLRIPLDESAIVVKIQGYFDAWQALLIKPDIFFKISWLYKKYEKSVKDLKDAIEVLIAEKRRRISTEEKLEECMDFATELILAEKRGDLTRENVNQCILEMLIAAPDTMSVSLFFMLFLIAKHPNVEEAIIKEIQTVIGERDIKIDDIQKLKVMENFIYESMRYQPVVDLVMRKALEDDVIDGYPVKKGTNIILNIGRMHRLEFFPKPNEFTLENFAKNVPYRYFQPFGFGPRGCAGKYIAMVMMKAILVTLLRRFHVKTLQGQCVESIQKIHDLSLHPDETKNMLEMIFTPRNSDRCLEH
# [15] = molecular target: Androgen receptor (Homo sapiens) (UniProt P10275); experiment: qHTS assay to identify small molecule antagonists of the androgen receptor (AR) signaling pathway (AID 743035; active = well fitted inhibition curve with a large enough effect in the signal ratio in the repeat runs, not every such curve was filed as active; the % refers to the signal ratio)
# Sequence of Androgen receptor (Homo sapiens) (P10275 whole entry, looked up): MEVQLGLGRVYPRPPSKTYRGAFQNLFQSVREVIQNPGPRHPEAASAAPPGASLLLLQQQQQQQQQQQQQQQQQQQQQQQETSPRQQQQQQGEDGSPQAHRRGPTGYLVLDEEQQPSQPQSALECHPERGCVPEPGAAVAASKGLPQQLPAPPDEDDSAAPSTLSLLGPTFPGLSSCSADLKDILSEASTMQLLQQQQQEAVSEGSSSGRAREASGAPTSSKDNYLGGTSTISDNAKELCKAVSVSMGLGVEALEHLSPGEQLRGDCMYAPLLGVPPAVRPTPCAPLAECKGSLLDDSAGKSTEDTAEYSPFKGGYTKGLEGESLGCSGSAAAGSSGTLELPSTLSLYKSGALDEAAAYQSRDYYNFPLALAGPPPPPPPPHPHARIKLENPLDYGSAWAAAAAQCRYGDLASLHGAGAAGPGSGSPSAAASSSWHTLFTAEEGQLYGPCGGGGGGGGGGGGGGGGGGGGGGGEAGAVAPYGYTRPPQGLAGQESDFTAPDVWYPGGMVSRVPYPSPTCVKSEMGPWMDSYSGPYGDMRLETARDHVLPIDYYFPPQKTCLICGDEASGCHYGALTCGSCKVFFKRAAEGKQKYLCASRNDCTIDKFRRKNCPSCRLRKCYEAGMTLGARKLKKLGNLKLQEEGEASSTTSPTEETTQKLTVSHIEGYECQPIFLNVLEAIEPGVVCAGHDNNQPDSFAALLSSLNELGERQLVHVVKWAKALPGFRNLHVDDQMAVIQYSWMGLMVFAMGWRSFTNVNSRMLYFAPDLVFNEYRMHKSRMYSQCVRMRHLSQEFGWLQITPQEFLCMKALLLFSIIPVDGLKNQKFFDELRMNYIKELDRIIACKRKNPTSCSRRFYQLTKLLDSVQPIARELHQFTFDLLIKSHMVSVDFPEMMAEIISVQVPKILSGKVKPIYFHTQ
# Summary of the method: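 Steps: seed AR-UAS-bla GripTite HEK293 cells, incubate 4 h at 37C; pin in test compound, then add agonist R1881; incubate 16 h at 37C; add LiveBLAzer B/G FRET substrate, 2 h at room temperature; read fluorescence.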
# [16] = molecular target: Androgen receptor (Homo sapiens) (UniProt P10275); experiment: qHTS assay to identify small molecule agonists of the androgen receptor (AR) signaling pathway (AID 743036; active = well fitted activation curve with a large enough effect in the signal ratio in the repeat runs, with a control signal flat, not every such curve was filed as active; the % refers to the signal ratio)
# Summary of the method: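 HEK293 cells stably carrying a UAS-driven beta-lactamase reporter (GeneBLAzer AR-UAS-bla-GripTite) were plated at 2,000 cells/well, rested 4 h at 37C, then exposed to compounds in DMSO for 16 h. LiveBLAzer B/G FRET substrate was added for 2 h at room temperature; fluorescence read.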
# [17] = molecular target: Androgen receptor (Homo sapiens) (UniProt P10275); experiment: qHTS assay to identify small molecule agonists of the androgen receptor (AR) signaling pathway using the MDA cell line (AID 743040; also: nearly all actives have a fitted effect of over 20% in size)
# Summary of the method: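 Luciferase read-out, ONE-Glo, 30 min RT. Cells: MDA-kb2 AR-luc, MMTV promoter with AR and GR response elements. Compound exposure 16 h, 37C, 0% CO2, after 5 h pre-incubation. qHTS agonist mode.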
# [18] = molecular target: Androgen receptor (Homo sapiens) (UniProt P10275); experiment: qHTS assay to identify small molecule antagonists of the androgen receptor (AR) signaling pathway using the MDA cell line (AID 743042; also: nearly all actives have a fitted effect of over 55% in size)
# Summary of the method: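 MDA-kb2 breast carcinoma cells carrying MMTV-luciferase (AR/GR responsive) were co-treated with compounds and the agonist R1881 for 16 h at 37C. Inhibition read as ONE-Glo luminescence; CellTiter-Fluor fluorescence measured in parallel for cytotoxicity.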
# [19] = qHTS assay to identify small molecule antagonists of the estrogen receptor alpha (ER-alpha) signaling pathway using the BG1 cell line (AID 743080; calls by dose curve; also: series mostly up to about 70 µM; nearly all actives have a fitted effect of over 25% in size)
# Summary of the method: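 Antagonist mode: compounds in DMSO were pinned onto BG1-Luc-4E2 cells alongside 17beta-estradiol agonist, incubated 21.5 h, and ERE-driven luciferase measured with ONE-Glo. Cytotoxicity was multiplexed using CellTiter-Fluor fluorescence.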
SMILES,outcome [1],Potency [2],Potency [3],Potency [4],outcome [5],Potency [6],Potency [7],Potency [8],outcome [9],Potency [10],Potency [11],Potency [12],Potency [13],outcome [14],outcome (Aromatase (Homo sapiens)),Potency [15],outcome [16],Potency [17],outcome [18],Potency [19]
[K+],inactive,inactive,inactive,inactive,inactive,inactive,inactive,inactive,inactive,inactive,inactive,inactive,inactive,inactive,inactive,,,,,
CCN(Cc1ccccc1)c1ccccc1,inactive,inactive,inactive,inactive,inactive,inactive,,,,inactive,inactive,inactive,inactive,inactive,inactive,inactive,inactive,inactive,inactive,inactive
CN1CC(=O)N/C1=N/C(=O)Nc1cccc(Cl)c1,inactive,inactive,inactive,inactive,inactive,inactive,inactive,inactive,inactive,inactive,inactive,inactive,29.8 µM (active) and 5.31 µM (active),inactive,inactive,,,,,
Cc1ccc(-c2ncc(Cl)cc2-c2ccc(S(C)(=O)=O)cc2)cn1,inactive,inactive,inactive,inactive,inactive,inactive,inactive,inactive,inactive,inactive,inactive,inactive,inactive,inactive,inactive,inactive,inactive,inactive,inactive,
CCCCc1ccc2c(n1)[C@@H](c1ccc(OC)cc1C[C@H](C)C(=O)O)[C@H](C(=O)O)[C@H]2c1ccc2c(c1)OCO2,inactive,inactive,inactive,inactive,inactive,inactive,inactive,inactive,inactive,inactive,inactive,inactive,inactive,inactive,inactive,,,,,inactive
CC[N+](CC)(CC)CCOc1cccc(OCC[N+](CC)(CC)CC)c1OCC[N+](CC)(CC)CC,inactive,inactive,inactive,inactive,inactive,inactive,inactive,inactive,inactive,,inactive,,,inactive,inactive,inactive,,inactive,inactive,
CCCCN(CCC(=O)OCC)C(C)=O,inactive,inactive,inactive,inactive,inactive,inactive,inactive,inactive,inactive,inactive,inactive,inactive,inactive,inactive,inactive,,,,,inactive
CO[Si](C)(OC)c1ccccc1,inactive,inactive,inactive,inactive,inactive,inactive,inactive,inactive,inactive,inactive,inactive,inactive,inactive,inactive,inactive,,,,,inactive
